# Tau fibril FP – qHTS for Inhibitors of Tau Fibril Formation, Fluorescence Polarization | Potency, µM (highest dose often 57.7 µM), for the others: top-dose activity, negative = inhibition, actives largely listed as inhibitors | actives 0.39% (n = 280,000) | K18 P301L tau heparin fibrillization, Alexa594 FP, 6 h; further: nearly all actives have a fitted effect of over 55% in size
# Target sequence (P10636 561-689 P618L limits assumed): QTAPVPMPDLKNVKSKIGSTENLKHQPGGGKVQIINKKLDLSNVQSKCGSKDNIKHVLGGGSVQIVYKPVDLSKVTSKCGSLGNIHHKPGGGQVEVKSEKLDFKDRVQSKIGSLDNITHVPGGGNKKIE
#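 Read-out: fluorescence polarization of Alexa 594-labeled tau (0.24 uM), 555 nm excitation, 632 nm emission. Mixtures held 15 uM unlabeled K18 P301L, compound and 20 uM heparin, pH 7 acetate buffer, incubated 6 hr at 37 C.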
# VDR inhibitor – Inhibitors of the vitamin D receptor (VDR): qHTS; actives 0.93% (n = 400,000); VDR-SRC2-3 peptide fluorescence polarization, 2 h; Potency, µM, inactives show max response, negative = inhibition, hits mostly inhibitors; AID 504847, 2011; Vitamin D3 receptor (Homo sapiens), P11473
# Target sequence (P11473 whole entry, looked up): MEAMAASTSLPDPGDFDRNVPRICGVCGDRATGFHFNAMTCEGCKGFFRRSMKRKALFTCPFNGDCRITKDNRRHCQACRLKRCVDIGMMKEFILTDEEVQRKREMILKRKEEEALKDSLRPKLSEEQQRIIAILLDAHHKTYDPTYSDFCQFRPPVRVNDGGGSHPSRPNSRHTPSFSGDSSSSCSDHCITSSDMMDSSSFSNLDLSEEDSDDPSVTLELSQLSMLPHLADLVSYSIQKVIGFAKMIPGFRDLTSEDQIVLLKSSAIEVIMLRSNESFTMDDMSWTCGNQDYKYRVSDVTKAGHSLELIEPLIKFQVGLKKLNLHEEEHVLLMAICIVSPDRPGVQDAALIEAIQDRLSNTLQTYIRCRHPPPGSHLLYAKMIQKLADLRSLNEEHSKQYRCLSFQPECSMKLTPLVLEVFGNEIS
#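 Reagent solutions, kept cold and dark, are dispensed first; compounds are then pinned in at 23 nl, plates briefly spun, and incubated 2 h at ambient temperature. Inhibition of VDR–SRC2-3 peptide binding is read by fluorescence polarization.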
# PLK1 PBD inh – qHTS for Inhibitors of PLK1-PDB (polo-like kinase 1 - polo-box domain): Primary Screen; Plk1 PBD binding of FITC phosphopeptide, fluorescence polarization; Serine/threonine-protein kinase PLK1 (Homo sapiens), P53350; Potency, µM, for the others: max response, negative = inhibition, actives largely listed as inhibitors; actives 2.8% (n = 360,000); further: series mostly up to about 57 µM; nearly all actives have a fitted effect of over 65% in size
# Tau fluor cs – Counterscreen qHTS for Inhibitors of Tau Fibril Formation, Fluorescence Polarization. tau K18 P301L Alexa594 fluorescence, heparin fibrillization. Potency, µM (titrated, usually from 57.7 µM), inactives show at the top dose activity change, negative = decrease. actives 0.93% (n = 280,000); further: nearly all actives have a fitted effect of over 55% in size
#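 Human K18 P301L tau (15 uM unlabeled plus 0.24 uM Alexa 594-labeled, final) in 100 mM sodium acetate pH 7 was mixed with compound and 20 uM heparin and incubated 6 hr at 37 C.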
# Tau ThT inhib – qHTS for Inhibitors of Tau Fibril Formation, Thioflavin T Binding; Potency, µM (top dose mostly 57.4 µM), for the others: at the top dose activity, negative = inhibition, hits mostly inhibitors; Microtubule-associated protein tau (Homo sapiens), P10636; recombinant tau K18 P301L (four-repeat tau fragment), heparin-induced fibrillization, ThT fluorescence; actives 2.1% (n = 270,000); further: nearly all actives have a fitted effect of over 55% in size
#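 Heparin-induced fibrillization of the P301L-mutant K18 repeat-domain fragment of human tau was followed by ThT binding in quantitative high-throughput format.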
# Sfp inh – qHTS Assay for Inhibitors of Bacillus subtilis Sfp phosphopantetheinyl transferase (PPTase); Potency, µM, without a hit: largest response in the series, negative = inhibition, most hits filed as inhibitors; 4'-phosphopantetheinyl transferase ffp (Bacillus subtilis), Q9F4F7; Biochemical Sfp PPTase activity, qHTS; AID 1490, 2009; actives 3.5% (n = 310,000);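 further: the enzyme is Sfp with the accession as filed and its product quenches rhodamine fluorescence; 0% = enzyme reaction without inhibitor and -100% = no enzyme wells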
#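 Compounds were incubated with enzyme (final 15 nM) for 15 min at room temperature before substrate addition started the reaction. Fluorescence at 525 nm excitation, 598 nm emission was recorded immediately and after 30 minutes.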
# Active calls of the source: *; ? = inconclusive; . = no result shown; ! = not confirmed by another sample; [ ] = remark or other dose. Shown are actives, neighbours in structure and some others; about 6% of the full set was active somewhere. The call rests on the fitted dose curve; in most records, active means well fitted curve in the direction sought with a large enough effect; inconclusive means small, poorly fitted or top-dose-only effect, or another doubt; inactive means no such curve, though single readings can be large; an effect the other way counts as inactive or inconclusive. Unless noted, on the % scale 0 is the no-effect control and ±100 the full control effect; potency means the concentration at half of the fitted maximal effect.
SMILES,Tau fibril FP,VDR inhibitor,PLK1 PBD inh,Tau fluor cs,Tau ThT inhib,Sfp inh
CCOc1ccc(NC(=S)NC(=O)/C=C/c2ccc(C)cc2)c([N+](=O)[O-])c1,6%,-16%,-8%,-2%,-6%,-22%
NC(Cc1ccc(F)cc1)c1csc(Nc2nccc(C(F)(F)F)n2)n1 (centres undefined),.,.,-3%,.,.,.
O=[N+]([O-])c1ccc(Cl)c2c1C1C=CCC1C(c1ccccn1)N2 (centres undefined),?,?,-23%,?,25µM*,28µM*
CCc1nnc(SCC(=O)Nc2cccc(C(F)(F)F)c2)c2cc3oc(C)cc3n12,5%,12%,.,-16%,?,.
CN(C(=O)COC(=O)c1ccc2c(c1)NC(=O)CS2)C1CCS(=O)(=O)C1 (centres undefined),-1%,-7%,-18%,6%,2%,-9%
Cc1ccc(S(=O)(=O)N2[C@@H](c3ccc(C(C)(C)C)cc3)C(C(=O)O)=CC[C@H]2c2cccc(Cl)c2)cc1,.,?,21µM*,.,.,.
Cc1ccc(C(=O)Cn2cnc3ccccc3c2=O)cc1,?,-9%,30µM*,9%,5%,1%
COc1cccc(N2CCN(C(=O)/C=C/c3ccco3)CC2)c1,8%,-10%,4%,-1%,-14%,8.9µM*
COc1ccc(C(=O)NC2(C(F)(F)F)NC(=O)N(CCCc3ccccc3)C2=O)cc1OC (centres undefined),-7%,-9%,27µM*,-22%,-12%,4%
CS(=O)(=O)Nc1cccc(-c2cc(NC=O)c3ncc(-c4ccc(F)c(Cl)c4)n3c2)c1,.,.,-10%,.,.,.
COc1cccc(CN(C(=O)c2oc3ccccc3c2C)C2CCS(=O)(=O)C2)c1 (centres undefined),1%,12%,.,-16%,-9%,.
Cc1cc(C)cc(C(O)c2ncc(-c3ccc(F)cc3)[nH]2)c1 (centres undefined),.,.,3%,.,.,.
O=C(CNCCN1CCOCC1)Nc1ccccc1Sc1ccccc1,3%,0%,-15%,1%,-1%,56µM*
Clc1ncc(C#Cc2ccccc2)c2ncncc12,.,28µM*,.,.,.,.
CCn1c(=O)cc(OCC(=O)N2CCN(c3cccc(Cl)c3)CC2)c2ccccc21,1%,-19%,.,-18%,-16%,.
Cc1c(Cl)cccc1NC(=O)CN1C(=O)CCn2nc(-c3cccn3C)cc21,6%,19%,.,-23%,-9%,.
Clc1ccc(Nc2nc(C3CC3)cs2)cc1,?,-4%,-16%,16µM*[quencher],?,?
O=C(CSc1nccn(-c2ccc3c(c2)OCCO3)c1=O)Nc1ccccc1,.,?,21µM*,.,.,.
Cc1ccc(N=Nc2c(N)[nH]n3c(=O)c4c(nc23)CCCC4)cc1,2%,.,.,-13%,1.4µM*,32%
COc1ccc(C(=O)c2sc3nc(-c4ccc(F)cc4)ccc3c2N)cc1,-11%,-9%,.,?,?,.
O=C(O)CC1S/C(=N/N=C/c2ccc(-c3ccc(Cl)c([N+](=O)[O-])c3)o2)NC1=O (centres undefined),0%,-6%,-20%,-18%,7.1µM*,-18%
CC(/C=N/NC(=O)c1ccncc1)=C\c1ccc(C(C)C)cc1,?,-5%,-6%,-21%,20µM*,10%
CCOC(=O)c1sc2nc(N3CCOCC3)c3c(c2c1N)CCCC3,-2%,-8%,-2%,-18%,-12%,7%
Cc1ccc(C(=O)N[C@@H](C)CN2C3=NC[C@H](C(C)C)N3C[C@H]2Cc2ccc(O)cc2)cc1Br,5%,-28%,27µM*,-1%,9%,40µM*
CNC(=O)/C(C#N)=c1\s/c(=C/C(=O)OC)c(=O)n1-c1ccccc1,-9%,1%,-13%,1%,-14%,8%
SMILES,Tau fibril FP,VDR inhibitor,PLK1 PBD inh,Tau fluor cs,Tau ThT inhib,Sfp inh
CCS(=O)(=O)C1=NN2C(=N)/C(=C\c3ccc(SCc4ccco4)o3)C(=O)N=C2S1,-21%,12%,?,?,14µM*,20µM*
Cc1ccc(C)c(NC(=S)NCCc2ccc(F)cc2)c1,-6%,-5%,?,-19%,-5%,0%
CC(C)CN(C(=O)COC(=O)Cc1c[nH]c2ccccc12)C1CCS(=O)(=O)C1 (centres undefined),5%,7%,27µM*,-2%,0%,9%
N#C/C(=C\c1ccc(C(=O)O)cc1)c1nc2sc3c(c2c(=O)[nH]1)CCCC3,-8%,-5%,?,?,14µM*,-13%
O=C(Nc1ccccc1-c1nc2ccccc2[nH]1)c1ccc(S(=O)(=O)N2CCCCC2)cc1,13µM*,4%,-1%,?,6%,17%
CCCn1c(N)c(N(CCOC)C(=O)Cc2ccc(S(=O)(=O)N3CCOCC3)s2)c(=O)[nH]c1=O,.,8%,0%,.,.,.
O=c1nc2n(CCO)c3ccccc3cc-2c(=O)[nH]1,.,0%,0%,.,.,.
Cc1cccc(N2C(=O)c3ccc(C(=O)Nc4ccccn4)cc3C2=O)c1,.,2%,-4%,.,.,14%
Cc1cc(C)c2nc(N(CCN(C)C)C(=O)c3ccc4ccccc4c3)sc2c1,.,3%,-9%,.,.,56µM*
COCCN1Cc2cc3cc(C)ccc3nc2SC1=Nc1ccc(OC)cc1,11%,-11%,-1%,?,?,20µM*
Cc1[nH]oc(=O)c1N=Nc1ccccc1,?,-6%,-2%,-16%,25µM*,-22%
CC(=O)Nc1cccc(Oc2nc(C)cc(C)c2C#N)c1,-14%,?,24µM*,-3%,-6%,16%
O=C(NCc1ccccc1)c1ccc(-c2ccccc2C(F)(F)F)o1,4%[81.3 µM],112µM*!,-5%,-25%[81.3 µM],?,6%
O=C(Nc1ccccc1[N+](=O)[O-])c1csnn1,-4%,-3%,.,-7%,-4%,.
COc1ccccc1-n1nc(-c2ccccc2)c2cnc3cc(C(F)(F)F)ccc3c21,-16%,-11%,.,-7%,-4%,.
O=C(/C=C/c1ccccc1)OCCN=C1NS(=O)(=O)c2ccccc21,.,-4%,-3%,.,.,19%
Cc1ccc(/C=C/C(=O)N2CC(=O)Nc3ccccc32)o1,-14%,-10%,-19%,-9%,-18%,7.1µM*
